Laboratory results from ChEMBL document CHEMBL1157539, “Thousands of chemical starting points for antimalarial lead identification” (Nature, 2010).

What follows are compounds tested on Plasmodium falciparum (assay: GSK_TCMDC: Inhibition of Plasmodium falciparum 3D7 in whole red blood cells, using parasite LDH activity as an index of growth. Test compounds present at 2uM).
Format: functional

Question: With `O=C(O)C(F)(F)F.O=S(=O)(NCCN1CCCC1)c1cccc(-c2cccc(CNCCc3cccs3)c2)c1` as the compound, how does the Inhibition read?
Answer: Its Inhibition is 100%.

Question: `O=C(/C=C/c1ccc(Cl)c(Cl)c1)NCCCCCCN1CCCN(C(=O)Nc2cccc(C(F)(F)F)c2)CC1` was tested. Which Inhibition did it give?
Answer: The Inhibition was 95%.

Question: Which Inhibition does the source give for `Br.CC1(C)N=C(N)N=C(N)N1OCC1COc2ccccc2O1` (stereo not drawn) here?
Answer: The Inhibition was 96%.

Question: How did the Inhibition turn out when `CCCCCCN1CCCN(Cc2cccc(NC(=O)c3cc4ccccc4s3)c2)CC1.O=C(O)C(F)(F)F` was run?
Answer: Its Inhibition is 88%.

Question: With `COc1ccc(Br)cc1/C=C/C(=O)Nc1ccc(C2CCN(C)CC2)cc1.O=CO` as the compound, how does the Inhibition read?
Answer: Its Inhibition is 100%.

Question: With `O=C(Nc1ccc(C(F)(F)F)cc1)NC1CCN(c2ccnc3cc(Cl)ccc23)C1.O=C(O)C(F)(F)F` (stereo not drawn) as the compound, how does the Inhibition read?
Answer: Its Inhibition is 100%.

Question: For `O=C(Nc1cccc(C(F)(F)F)c1)c1ccc(S(=O)(=O)NCC2CCCN2CC2CCCCC2)cc1.O=C(O)C(F)(F)F` (stereo not drawn), which Inhibition is on record?
Answer: Its Inhibition is 98%.

Question: With `O=C(CCCCCNC(=O)c1ccc(O)c(-c2ccc(Cl)c(Cl)c2)c1)NCCN1CCOCC1` as the compound, how does the Inhibition read?
Answer: Its Inhibition is 95%.

Question: For `O=C(Nc1ccc(-c2nc3ccccc3[nH]2)cc1)c1ccc(N2CCCC2)c([N+](=O)[O-])c1`, which Inhibition is on record?
Answer: Its Inhibition is 100%.

Question: How did the Inhibition turn out when `O=C(Cc1c[nH]cn1)Nc1ccc(-c2ccc(-c3nc4ccccc4[nH]3)s2)cc1` was run?
Answer: The Inhibition was 90%.

Question: `CC(C)(C)c1ccc(NC(=O)Nc2ccc(Cn3ncc(N4CCCNCC4)c(Cl)c3=O)cc2)cc1.O=C(O)C(F)(F)F` was tested. Which Inhibition did it give?
Answer: The Inhibition was 95%.

Question: How did the Inhibition turn out when `Cc1cnc(Nc2cccc(CCN3CCOCC3)c2)nc1NC(C)C.Cl` was run?
Answer: The Inhibition was 97%.

Question: How did the Inhibition turn out when `Cc1ccc2[nH]c(-c3cc(-c4ccc(OCc5ccccc5)cc4)cnc3N)nc2c1.O=C(O)C(F)(F)F` was run?
Answer: The Inhibition was 91%.

Question: How did the Inhibition turn out when `Cc1cc(Nc2ccccc2)nc(NCCOc2ccccc2)n1.Cl` was run?
Answer: Its Inhibition is 100%.

Question: `COc1ccc(C2CCN(CCCCNC(=O)c3ccc(NC(=O)c4ccc(Cl)cc4)cc3)CC2)c(C)c1.Cl` was tested. Which Inhibition did it give?
Answer: Its Inhibition is 98%.

Question: For `CCCc1ccccc1OCC(O)CN(C1CCCC1)C1CCCC1.Cl` (stereo not drawn), which Inhibition is on record?
Answer: Its Inhibition is 97%.

Question: How did the Inhibition turn out when `CCOc1cc(C)c(C2CCN(CCCCNC(=O)c3ccc(NC(=O)c4ccc(Cl)cc4)cc3)CC2)cc1C` was run?
Answer: The Inhibition was 100%.

Question: `Cc1ccc(CNc2ccc3ncc(-c4cccc(C(=O)NCCN(C)C)c4)n3n2)c(C)c1` was tested. Which Inhibition did it give?
Answer: The Inhibition was 100%.

Question: With `CC(C)(C)c1ccc(N2C(N)=NC(N)=NC2(C)C)cc1.Cl` as the compound, how does the Inhibition read?
Answer: Its Inhibition is 93%.

Question: How did the Inhibition turn out when `N=C(N)NN=CC(=O)Nc1ccc(Cl)c(C(F)(F)F)c1` was run?
Answer: Its Inhibition is 100%.

Question: Which Inhibition does the source give for `CCc1nc(N)nc(N)c1-c1ccccc1` here?
Answer: The Inhibition was 92%.

Question: `COc1ccc2nccc(N3CCC(SCCNS(=O)(=O)c4ccc5c(c4)OCCO5)C3)c2n1.Cl` (stereo not drawn) was tested. Which Inhibition did it give?
Answer: Its Inhibition is 94%.

Question: How did the Inhibition turn out when `O=C(N1CCN(c2ccnc3cc4c(cc23)N(Cc2ccccc2)CC4)CC1)C(F)(F)F` was run?
Answer: The Inhibition was 100%.

Question: `O=C(NCC(CCCN1CCC(c2c[nH]c3ccccc23)CC1)c1ccccc1)Nc1ccc(Cl)c(Cl)c1` (stereo not drawn) was tested. Which Inhibition did it give?
Answer: Its Inhibition is 100%.

Question: With `CC(=O)Oc1c(C(=O)C2CCC(C(C)(C)C)CC2)c(OC(C)=O)c2ccccc2c1OC(C)=O` (stereo not drawn) as the compound, how does the Inhibition read?
Answer: The Inhibition was 96%.

Question: For `Cc1[nH]c(C)c(-c2ccc(Oc3ccc(O)cc3)cc2)c(=O)c1Cl`, which Inhibition is on record?
Answer: The Inhibition was 91%.

Question: How did the Inhibition turn out when `CS(=O)(=O)c1ccc(-c2cnc(N)c(-c3cccc(O)c3)c2)cc1` was run?
Answer: Its Inhibition is 98%.

Question: `COc1ccc(Br)cc1/C=C/C(=O)Nc1ccc(C2CCCN(C)C2)cc1.O=CO` (stereo not drawn) was tested. Which Inhibition did it give?
Answer: The Inhibition was 100%.

Each compound was assayed on Plasmodium falciparum (assay: GSK_TCMDC: Inhibition of Plasmodium falciparum Dd2 in whole red blood cells, using parasite LDH activity as an index of growth. Test compounds present at 2uM).
Format: functional

Question: How did the Inhibition turn out when `CCCCNC(=O)c1[nH]c2c(NC(=O)COc3ccccc3)cccc2c1-c1cccc(NC(=O)C(N)CO)c1` (stereo not drawn) was run?
Answer: The Inhibition was 0%.

Question: Which Inhibition does the source give for `CC[C@H](C)CNC(=O)c1cccc(-c2ccc(CN3CCC(N4CCCC4)CC3)cc2)n1.O=C(O)C(F)(F)F` here?
Answer: The Inhibition was 82%.

Question: `CN1CCc2ccc(NC(=O)Nc3cccc(C(=O)c4ccccc4)c3)cc2C1` was tested. Which Inhibition did it give?
Answer: The Inhibition was 16%.

Question: Which Inhibition does the source give for `Cc1nc(N)nc(N)c1CCCOc1ccc(Br)cc1` here?
Answer: Its Inhibition is 5%.

Question: How did the Inhibition turn out when `Cc1ccc(NC(=O)Nc2ccccc2F)cc1-c1ccc(C(=O)Nc2ccncc2)cc1` was run?
Answer: Its Inhibition is 54%.

Question: How did the Inhibition turn out when `COc1ccc2nccc([C@@H](O)CN3CCC(NC(=O)c4ccc(-c5ccc(C#N)cc5)cc4)CC3)c2c1` was run?
Answer: Its Inhibition is 91%.

Question: With `Cl.O=C(NC1CCC(N2CCN(c3cccc4[nH]ccc34)CC2)CC1)c1cc2cccnc2[nH]1` (stereo not drawn) as the compound, how does the Inhibition read?
Answer: The Inhibition was 85%.

Question: With `CC[C@H](C)CNC(=O)c1cccc(-c2cccc(CN3CCC(N4CCCC4)CC3)c2)n1.O=C(O)C(F)(F)F` as the compound, how does the Inhibition read?
Answer: Its Inhibition is 86%.

Question: `Cc1cc(C)cc(OCC(O)CN(CCN2CCOCC2)C(=O)Nc2ccc(Br)cc2)c1.O=C(O)C(F)(F)F` (stereo not drawn) was tested. Which Inhibition did it give?
Answer: Its Inhibition is 19%.

Question: `O=C(O)C(F)(F)F.Oc1ccc(CCNc2nc(NCc3ccccc3-c3ccc(C(F)(F)F)cc3)nc(NC3CCNCC3)n2)cc1` was tested. Which Inhibition did it give?
Answer: Its Inhibition is 2%.

Question: For `CN1CCC(N(Cc2ccc(-c3cnc(NCc4ccccc4)nc3)cc2)S(=O)(=O)c2ccccc2)CC1.O=C(O)C(F)(F)F`, which Inhibition is on record?
Answer: The Inhibition was 10%.

Question: How did the Inhibition turn out when `CC(Oc1c(C2CCN(CCCCNC(=O)c3ccc(-c4ccc(C#N)cc4)cc3)CC2)ccc2c1CCCC2)C(N)=O` (stereo not drawn) was run?
Answer: The Inhibition was 83%.

Question: Which Inhibition does the source give for `O=C(O)C(F)(F)F.O=S(=O)(NCCN1CCCC1)c1cccc(-c2cccc(CNCCc3cccs3)c2)c1` here?
Answer: Its Inhibition is 45%.

Question: For `O=C(/C=C/c1ccc(Cl)c(Cl)c1)NCCCCCCN1CCCN(C(=O)Nc2cccc(C(F)(F)F)c2)CC1`, which Inhibition is on record?
Answer: The Inhibition was 0%.

Question: How did the Inhibition turn out when `Br.CC1(C)N=C(N)N=C(N)N1OCC1COc2ccccc2O1` (stereo not drawn) was run?
Answer: The Inhibition was 66%.

Question: With `CCCCCCN1CCCN(Cc2cccc(NC(=O)c3cc4ccccc4s3)c2)CC1.O=C(O)C(F)(F)F` as the compound, how does the Inhibition read?
Answer: Its Inhibition is 53%.

Question: How did the Inhibition turn out when `COc1ccc(Br)cc1/C=C/C(=O)Nc1ccc(C2CCN(C)CC2)cc1.O=CO` was run?
Answer: Its Inhibition is 61%.

Question: How did the Inhibition turn out when `O=C(Nc1ccc(C(F)(F)F)cc1)NC1CCN(c2ccnc3cc(Cl)ccc23)C1.O=C(O)C(F)(F)F` (stereo not drawn) was run?
Answer: Its Inhibition is 99%.

Question: For `O=C(Nc1cccc(C(F)(F)F)c1)c1ccc(S(=O)(=O)NCC2CCCN2CC2CCCCC2)cc1.O=C(O)C(F)(F)F` (stereo not drawn), which Inhibition is on record?
Answer: Its Inhibition is 3%.

Question: How did the Inhibition turn out when `O=C(CCCCCNC(=O)c1ccc(O)c(-c2ccc(Cl)c(Cl)c2)c1)NCCN1CCOCC1` was run?
Answer: The Inhibition was 0%.

Question: Which Inhibition does the source give for `O=C(Nc1ccc(-c2nc3ccccc3[nH]2)cc1)c1ccc(N2CCCC2)c([N+](=O)[O-])c1` here?
Answer: Its Inhibition is 95%.

Question: How did the Inhibition turn out when `O=C(Cc1c[nH]cn1)Nc1ccc(-c2ccc(-c3nc4ccccc4[nH]3)s2)cc1` was run?
Answer: Its Inhibition is 34%.

Question: For `CC(C)(C)c1ccc(NC(=O)Nc2ccc(Cn3ncc(N4CCCNCC4)c(Cl)c3=O)cc2)cc1.O=C(O)C(F)(F)F`, which Inhibition is on record?
Answer: The Inhibition was 33%.

Question: Which Inhibition does the source give for `Cc1cnc(Nc2cccc(CCN3CCOCC3)c2)nc1NC(C)C.Cl` here?
Answer: The Inhibition was 76%.

Question: How did the Inhibition turn out when `Cc1ccc2[nH]c(-c3cc(-c4ccc(OCc5ccccc5)cc4)cnc3N)nc2c1.O=C(O)C(F)(F)F` was run?
Answer: Its Inhibition is 87%.

Question: `Cc1cc(Nc2ccccc2)nc(NCCOc2ccccc2)n1.Cl` was tested. Which Inhibition did it give?
Answer: Its Inhibition is 48%.

Question: For `COc1ccc(C2CCN(CCCCNC(=O)c3ccc(NC(=O)c4ccc(Cl)cc4)cc3)CC2)c(C)c1.Cl`, which Inhibition is on record?
Answer: Its Inhibition is 35%.

Question: With `CCCc1ccccc1OCC(O)CN(C1CCCC1)C1CCCC1.Cl` (stereo not drawn) as the compound, how does the Inhibition read?
Answer: The Inhibition was 97%.

Question: `CCOc1cc(C)c(C2CCN(CCCCNC(=O)c3ccc(NC(=O)c4ccc(Cl)cc4)cc3)CC2)cc1C` was tested. Which Inhibition did it give?
Answer: Its Inhibition is 87%.

Question: For `Cc1ccc(CNc2ccc3ncc(-c4cccc(C(=O)NCCN(C)C)c4)n3n2)c(C)c1`, which Inhibition is on record?
Answer: The Inhibition was 78%.

Question: For `CC(C)(C)c1ccc(N2C(N)=NC(N)=NC2(C)C)cc1.Cl`, which Inhibition is on record?
Answer: The Inhibition was 0%.

Question: With `N=C(N)NN=CC(=O)Nc1ccc(Cl)c(C(F)(F)F)c1` as the compound, how does the Inhibition read?
Answer: Its Inhibition is 0%.

Question: Which Inhibition does the source give for `CCc1nc(N)nc(N)c1-c1ccccc1` here?
Answer: Its Inhibition is 1%.

Question: How did the Inhibition turn out when `COc1ccc2nccc(N3CCC(SCCNS(=O)(=O)c4ccc5c(c4)OCCO5)C3)c2n1.Cl` (stereo not drawn) was run?
Answer: Its Inhibition is 87%.

Question: Which Inhibition does the source give for `O=C(N1CCN(c2ccnc3cc4c(cc23)N(Cc2ccccc2)CC4)CC1)C(F)(F)F` here?
Answer: Its Inhibition is 100%.

Question: For `O=C(NCC(CCCN1CCC(c2c[nH]c3ccccc23)CC1)c1ccccc1)Nc1ccc(Cl)c(Cl)c1` (stereo not drawn), which Inhibition is on record?
Answer: Its Inhibition is 64%.

Question: `CC(=O)Oc1c(C(=O)C2CCC(C(C)(C)C)CC2)c(OC(C)=O)c2ccccc2c1OC(C)=O` (stereo not drawn) was tested. Which Inhibition did it give?
Answer: The Inhibition was 96%.

Question: `Cc1[nH]c(C)c(-c2ccc(Oc3ccc(O)cc3)cc2)c(=O)c1Cl` was tested. Which Inhibition did it give?
Answer: Its Inhibition is 87%.

Question: How did the Inhibition turn out when `CS(=O)(=O)c1ccc(-c2cnc(N)c(-c3cccc(O)c3)c2)cc1` was run?
Answer: Its Inhibition is 97%.

Question: `COc1ccc(Br)cc1/C=C/C(=O)Nc1ccc(C2CCCN(C)C2)cc1.O=CO` (stereo not drawn) was tested. Which Inhibition did it give?
Answer: Its Inhibition is 35%.
